# Source: the supplement of paper PMC10105736
# Values without a mark were called inactive.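 The calls were made as follows: active = MAPPIT score above the 99th percentile of random reference set scores in the same batch; inactive = at or below it.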
# B1: Nup62 (protein)
# chain: MVFQLPTTTAAPTGGATSSFSFGLSTGTPAAAPASGAATTAPATKTTFSFGTPAPTAGIGGGDADNSKAQAPPAFGFGLGSGTASAPLTLGTQAAANPASTTSATATGTSAAPPAFGGFTAQPAASVVPTIATSAPNTAATTTGLLGGSGLGAPKTTAAASTTLTAAPSAIASTQGAAPAPTLSTGGAFANLTTETKTTDSSAVSTASQLSYHQLEEHINKWTLEFEEQEKVFTEQATQINAWDKLLISNNGKIVELNDAVKKVKTDQQVLDQELEFIATQQKELEDSLGPLEKEFVNLPRVDMERSQTYLMVENLDTQLKQMSEDLKEIIDNLNEANKGQDTTDPIIQIGKILNAHMNSLQWIESQSTNISKKLEDIGKIQDSQKRDIFRAPF
# B2: unk (protein)
# chain: MLANETNKLLLSSQQEKPNHYTYLKEFRVEQCQSFLQHKCNQHRPFVCFNWHFQNQRRRRPVRKRDGTFNYSADNYCTKYDETTGICPEGDECPYLHRTAGDTERRYHLRYYKTCMCVHDTDSRGYCVKNGLHCAFAHGMQDQRPPVYDIKELETLQNAESTLDSTNALNALDKERNLMNEDPKWQDTNYVLANYKTEPCKRPPRLCRQGYACPQYHNSKDKRRSPRKYKYRSTPCPNVKHGEEWGEPGNCEAGDNCQYCHTRTEQQFHPEIYKSTKCNDVQQAGYCPRSVFCAFAHVEPCSMDDPRENSLSASLANTSLLTRSSAPINIPNTTLSNSINDFNSGSFAVNIPSSSLTYSPTNHANLFNVDAFNYGGSNKLSNSLSATQNDSSLFFPSRIISPGFGDGLSISPSVRISELNTIRDDINSSSVGNSLFENTLNTAKNAFSLQSLQSQNNSDLGRITNELLTKNAQIHKLNGRFEDMACKLKIAELHRDKAKQEAQEWKERYDLAQIQLNLPAELRDLSIQKLKQLQSKLRTDLEEVDKVLYLENAKKCMKCEENNRTVTLEPCNHLSICNTCAESVTECPYCQVPVITTHT
# B3: RpS21 (protein)
# chain: MENDAGENVDLYVPRKCSASNRIIHAKDHASVQLSIVDVDPETGRQTDGSKTYAICGEIRRMGESDDCIVRLAKKDGIITKNF
# B4: Ubc4 (protein)
# chain: MANMAVSRIKREFKEVMRSEEIVQCSIKIELVNDSWTELRGEIAGPPDTPYEGGKFVLEIKVPETYPFNPPKVRFITRIWHPNISSVTGAICLDILKDNWAAAMTLRTVLLSLQALLAAAEPDDPQDAVVAYQFKDKYDLFLLTAKHWTNAYAGGPHTFPDCDSKIQRLRDMGIDEHEARAVLSKENWNLEKATEGLFS
# B5: Cyp4d2 (protein)
# chain: MLGVVGVLLLVAFATLLLWDFLWRRRGNGILPGPRPLPFLGNLLMYRGLDPEQIMDFVKKNQRKYGRLYRVWILHQLAVFSTDPRDIEFVLSSQQHITKNNLYKLLNCWLGDGLLMSTGRKWHGRRKIITPTFHFKILEQFVEIFDQQSAVMVEQLQSRADGKTPINIFPVICLTALDIIAETAMGTKINAQKNPNLPYVQAVNDVTNILIKRFIHAWQRVDWIFRLTQPTEAKRQDKAIKVMHDFTENIIRERRETLVNNSKETTPEEEVNFLGQKRRMALLDVLLQSTIDGAPLSDEDIREEVDTFMFEGHDTTTSAISFCLYEISRHPEVQQRLQQEIRDVLGEDRKSPVTLRDLGELKFMENVIKESLRLHPPVPMIGRWFAEDVEIRGKHIPAGTNFTMGIFVLLRDPEYFESPDEFRPERFDADVPQIHPYAYIPFSAGPRNCIGQKFAMLEMKSTVSKLLRHFELLPLGPEPRHSMNIVLRSANGVHLGLKPRA
# B6: Mob2 (protein)
# chain: MNWAISNLTGGNRVSRAILVRYSSVPLADATNDGSSTAPQTPTASTPRPSSSHSSLSSTFAATFLHASSRHIPGRAVPRQNANGQNGGKGNASGAGGGAGGGGAGGASGGTGGTGAQAAGQLSLPLDVEETVTCFCRKARRKERDGDQNSTDTKLYLEESVLERKLPEADLKALVDLPAGLDYNEWLASHTLALFEHVNLVYGTISEFCTQSGCADMTGPGNRTYLWFDEKGKKTRVAAPQYIDYVMTFTQKTVSDESIFPTKYANEFPGSFESIARKILRLQFHVIAHLYAAHFREIALLGLHTHLNLTFAHLTALHRRFNLIDEKETDVLRDLEVALRLTDDTGGCQDATSTTSSVHDHSHSGDLQHQSLQQQQQHHNSSSNSTSSAEAFHVNSQSNNGSTSASASVSLIDGDAVAPPICTQPEAGAGCKPAGSSGLLGGILGDLTSGEFGDTTRYCTSAVPQAAAAAGAGVGGTAIGATDAAALNNGAGALHLNFSNNNNNNHNLNHHHHHHHHHGHHGHHHAAQQQQQHSGLIQCNAAGGGGNATGVATGGATAAASSTTTA
# B7: betaTub85D (protein)
# chain: MREIVHIQAGQCGNQIGGKFWEVISDEHCIDATGTYYGDSDLQLERINVYYNEATGAKYVPRAILVDLEPGTMDSVRSGAFGQIFRPDNFVFGQSGAGNNWAKGHYTEGAELVDSVLDVVRKESEGCDCLQGFQLTHSLGGGTGSGMGTLLISKIREEYPDRIMNTFSVVPSPKVSDTVVEPYNATLSVHQLVENTDETYCIDNEALYDICFRTLKLTTPTYGDLNHLVSATMSGVTTCLRFPGQLNADLRKLAVNMVPFPRLHFFMPGFAPLTSRGSQQYRALTVPELTQQMFDAKNMMAACDPRHGRYLTVAAIFRGRMSMKEVDEQMLNIQNKNSSFFVEWIPNNCKTAVCDIPPRGLKMSATFIGNSTAIQELFKRVSEQFTAMFRRKAFLHWYTGEGMDEMEFTEAESNMNDLVSEYQQYQEATADEEGEFDEDEEGGGDE
# Experiments:
# Assay in all cases: MAPPIT interaction score (arbitrary units); higher = stronger binary interaction signal, active = hit call of the paper
# CG32809 = details: MAPPIT configuration: N-N; pair source set: Curagen_low_conf
# RhoGAP92B = details: MAPPIT configuration: N-N; pair source set: Curagen_low_conf
# CG32846 = details: MAPPIT configuration: N-N; pair source set: screen_1
# Git = details: MAPPIT configuration: N-N; pair source set: screen_2
# Mst87F = details: MAPPIT configuration: N-N; pair source set: screen_2
# CG33514 = details: MAPPIT configuration: N-N; pair source set: DPIM
# cv = details: MAPPIT configuration: N-N; pair source set: DPIM
# dah = details: MAPPIT configuration: N-N; pair source set: DPIM
# CG3356 = details: MAPPIT configuration: N-N; pair source set: Lit-BS-16
# sinah = details: MAPPIT configuration: N-N; pair source set: screen_1
# CG34149 = details: MAPPIT configuration: N-C; pair source set: RRS
# CG34168 = details: MAPPIT configuration: N-N; pair source set: Curagen_high_conf
# CG34328 = details: MAPPIT configuration: N-C; pair source set: screen_3
# 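Also: HEK293T cells with Epo stimulation, STAT-responsive firefly luciferase reporter, fold induction versus unstimulated cells divided by the larger fold induction of two negative controls lacking either bait or prey.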
binder,measurement,setting,value
B1,MAPPIT interaction score,CG32809,2.19
same,MAPPIT interaction score,RhoGAP92B,0.00556
B2,MAPPIT interaction score,CG32846,-2.23
same,MAPPIT interaction score,Git,1.05
same,MAPPIT interaction score,Mst87F,0.54
B3,MAPPIT interaction score,CG33514,0.423
same,MAPPIT interaction score,cv,-0.17
same,MAPPIT interaction score,dah,-0.359
B4,MAPPIT interaction score,CG3356,0.159
same,MAPPIT interaction score,sinah,2.14
B5,MAPPIT interaction score,CG34149,-1.31
B6,MAPPIT interaction score,CG34168,0.212
B7,MAPPIT interaction score,CG34328,4.11 (active)
